Only some compounds are listed: those with a hit (about 1.6% of all), similar ones and a draw of the others.
KCNQ2 enhance = KCNQ2 (rat) channel potentiation. AID 2239. O88943. 0.54% of 310,000 active. CHO-K1 KCNQ2, FluxOR thallium flux fluorescence; hits give high values. B-score at 10 µM;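 active means fluorescence ratio B-score at least 3 SD of library B-scores, with initial fluorescence B-score within 3 of them, cut at about 5.3 in these data; same plate scores as AID 2156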;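 further: B-score of peak minus minimum over baseline fluorescence ratio after K+ and Tl+ stimulus; positive B-score means potentiation of KCNQ2 with more thallium influx and brighter signal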
KCNQ2 block = KCNQ2 (rat) channel inhibition; O88943; CHO-K1 KCNQ2, FluxOR thallium flux, 20 min; hits give low values; B-score at 10 µM; 1.1% of 310,000 active; AID 2156;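 active means fluorescence ratio B-score at most minus 3 library SDs, with starting brightness B-score within 2 library SDs, cut at about -5.5 in these data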
Kir21 confirm = confirmation of mouse Kir2.1 potassium channel inhibitors | AID 2032 | shares compounds with KCNQ2 enhance | Kir2.1-expressing cells, FluxOR thallium flux fluorescence; hits give low values | Tl flux remaining, % of negative control (hits give low values), % at 10 µM | 41% of 2,300 active;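 active means Primary-screen hit whose thallium flux fell at least 3 control SD below untreated wells in both duplicates, with normal baseline fluorescence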;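 further: 0% = blank wells without stimulus and 100% = stimulated no-compound controls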
HEK293 Tl flux = alters thallium flux in parental HEK293 cells, Kir2.1 counter-screen; FluxOR thallium flux fluorescence; 0% = unstimulated blank wells; shares compounds with KCNQ2 enhance; 19% of 2,300 active; FluxOR signal as % of negative control (100 = no effect), % at 10 µM;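 active means dye signal at least 3 control SD above or below untreated wells in both duplicates, raw fluorescence within 3, either direction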;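 further: percent is based on the flux ratio of peak minus minimum fluorescence over baseline F0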
CHO-K1 ctr = parental CHO-K1 activity in KCNQ2 potentiator counter-screen; activity increase over 3SD of controls, % at 10 µM; 43% of 1,200 active; parental CHO-K1 cells, FluxOR thallium flux fluorescence; zero = vehicle mean+3SD, 100% = vehicle-minus-blank window; AID 2282; shares compounds with KCNQ2 enhance;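 active means signal rise of at least 3 SD above the untreated control mean, in both duplicate wells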;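 further: counter screen of KCNQ2 potentiator hits so any rise reflects channel-independent effects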
KCNQ1 sel pot = tests whether KCNQ2 potentiators also act on human KCNQ1 | shares compounds with KCNQ2 enhance | AID 2283 | activation over 3SD threshold, % at 10 µM | CHO KCNQ1 stable, FluxOR thallium flux fluorescence; beyond 3SD, as % of vehicle-control signal | 28% of 1,200 active;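 active means fluorescence ratio rise of at least 3 SD of vehicle wells above their mean, in both replicate wells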;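 further: 0% = vehicle mean plus 3 SD and 100% = vehicle minus unstimulated blank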
KCNQ2 pot conf = confirmation of rat KCNQ2 potassium channel potentiators; shares compounds with KCNQ2 enhance; CHO-KCNQ2 cells, FluxOR thallium flux fluorescence; potentiation, less the hit threshold, % at 10 µM; 68% of 1,200 active; AID 2287;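 active means fluorescence ratio rising 3 SD or more over the vehicle control mean in both replicates, plus primary screen hit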;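 further: peak minus minimum thallium fluorescence divided by baseline after K/Tl stimulus; 0% = vehicle mean plus 3 SD and 100% = vehicle minus unstimulated blank difference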
Kir21 spec = tests whether KCNQ2 potentiators also affect mouse Kir2.1; shares compounds with KCNQ2 enhance; AID 2345; HEK293 Kir2.1, FluxOR thallium flux fluorescence; activity over 3SD threshold, % at 10 µM; 2% of 1,200 active;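 active means fluorescence ratio rise of at least 3 SD above the vehicle-control mean, seen in both replicates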;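 further: 0% = vehicle mean plus 3 SD and 100% = vehicle minus no-stimulus blank window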
KCNQ2 W236L pot = KCNQ2 potentiators acting on retigabine-insensitive rat KCNQ2 W236L mutant; current increase over 3SD of negative controls (%), hits give high values, % at 25 µM; 10% of 940 active; shares compounds with KCNQ2 enhance; CHO KCNQ2-W236L, automated patch clamp current;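 active means current increase at least 3 SD of the untreated controls above them in both duplicate recordings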
Target sequence (O88943 whole entry W236L, looked up): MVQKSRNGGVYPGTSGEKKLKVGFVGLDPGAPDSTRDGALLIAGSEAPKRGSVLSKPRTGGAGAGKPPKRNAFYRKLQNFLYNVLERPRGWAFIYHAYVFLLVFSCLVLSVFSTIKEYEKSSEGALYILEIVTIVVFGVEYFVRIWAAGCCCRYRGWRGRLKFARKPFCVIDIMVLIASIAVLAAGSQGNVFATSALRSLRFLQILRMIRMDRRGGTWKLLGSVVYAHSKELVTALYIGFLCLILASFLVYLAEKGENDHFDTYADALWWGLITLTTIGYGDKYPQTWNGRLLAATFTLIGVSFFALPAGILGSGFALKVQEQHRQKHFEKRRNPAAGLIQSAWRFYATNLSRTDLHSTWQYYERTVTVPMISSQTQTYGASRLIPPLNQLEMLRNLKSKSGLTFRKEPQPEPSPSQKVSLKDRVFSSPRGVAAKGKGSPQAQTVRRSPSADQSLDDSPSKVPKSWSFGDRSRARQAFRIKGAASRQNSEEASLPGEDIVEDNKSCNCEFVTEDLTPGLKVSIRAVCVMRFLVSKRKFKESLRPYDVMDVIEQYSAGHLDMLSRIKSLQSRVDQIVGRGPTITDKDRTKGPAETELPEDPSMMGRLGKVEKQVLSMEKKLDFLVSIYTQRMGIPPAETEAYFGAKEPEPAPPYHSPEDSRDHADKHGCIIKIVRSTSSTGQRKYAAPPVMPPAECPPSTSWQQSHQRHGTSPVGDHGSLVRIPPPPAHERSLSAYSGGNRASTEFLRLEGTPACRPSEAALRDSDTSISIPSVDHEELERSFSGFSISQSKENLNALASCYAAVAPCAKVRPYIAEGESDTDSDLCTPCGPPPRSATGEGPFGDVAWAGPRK
An asterisk follows results filed as active; i = inactive; . = not tested or not shown.

SMILES	KCNQ2 enhance	KCNQ2 block	Kir21 confirm	HEK293 Tl flux	others
Cc1cc(C)c(S(=O)(=O)/N=C2\C=C(Nc3ccc(C(=O)O)cc3)C(=O)c3ccccc32)c(C)c1	7.9*	i	i	i	CHO-K1 ctr=9.1*;KCNQ1 sel pot=-7;KCNQ2 pot conf=0;Kir21 spec=-4;KCNQ2 W236L pot=i
C=CCn1c(SCC(C)=O)nc2scc(-c3ccc(C)o3)c2c1=O	.	i	.	.
Clc1cccc(CN2CCC(Cc3ccccc3)CC2)c1	.	i	71%*	i
COC(=O)CSc1[nH]c2ccc(Br)cc2c1[N+](=O)[O-]	6.5*	i	i	i	CHO-K1 ctr=-22;KCNQ1 sel pot=-13;KCNQ2 pot conf=-24;Kir21 spec=-23
CCCC[C@@H]1CNC(=O)C(=O)N1CCCc1cc(OC)c(OC)c(OC)c1	0.48	i	.	.
NS(=O)(=O)c1ccc(CCNC(=O)CN2CCC(Cc3ccccc3)CC2)cc1	0.06	i	.	.
CN(CC(=O)NCCc1ccc(S(N)(=O)=O)cc1)S(=O)(=O)c1ccc(Br)s1	.	i	.	.
O=C(c1ccc(Cl)c(S(=O)(=O)N2CCCC2)c1)N1CCCC(C(F)(F)F)C1 (centres undefined)	.	i	.	.
O=S(=O)(NCc1csc(-c2cccs2)n1)c1cccs1	.	i	.	.
O=C(NCCc1ccccc1)c1ccc(Cl)c(S(=O)(=O)N2CCOCC2)c1	1.4	i	.	.
N#C/C(=N\Nc1ccc(Cl)c(Cl)c1)C(=O)C1CC1	6.6*	i	i	i	CHO-K1 ctr=13*;KCNQ1 sel pot=-11;KCNQ2 pot conf=-1;Kir21 spec=-34;KCNQ2 W236L pot=i
CS(=O)(=O)N(CC(=O)Nc1ccccc1Sc1ccccc1)c1cccc(Br)c1	18*	i	i	i	CHO-K1 ctr=-8;KCNQ1 sel pot=-6;KCNQ2 pot conf=1.7*;Kir21 spec=-40;KCNQ2 W236L pot=i
CCC1=C(c2cc(OC)c(OC)c(OC)c2)C2(CCCC2)C(=O)O1	0.02	i	.	.
O=C(COc1ccccc1)Nc1nnc(-c2ccc3c(c2)CCCC3)o1	.	i	.	.
CC(C)c1nnc(NC(=O)c2nc(S(=O)(=O)Cc3ccc(F)cc3)ncc2Cl)s1	11*	i	i	i	CHO-K1 ctr=-3;KCNQ1 sel pot=-14;KCNQ2 pot conf=58*;Kir21 spec=-48;KCNQ2 W236L pot=28%*
Cc1cc(=O)[nH]c(SCC(=O)N2CCCCC2)n1	.	i	.	.
CC1=Nc2ccc(Br)cc2C(c2ccccc2)N1CC(=O)NN (centres undefined)	1.6	i	.	.
Cn1cc(CN2C[C@]3(C)C[C@H]2CC(C)(C)C3)c(-c2ccc3c(c2)OCCO3)n1	.	i	.	.
Cc1noc(C)c1CSCC(=O)Nc1nc2ccc(F)cc2s1	.	i	.	.
CSc1nn2cc(CCN3CCOCC3)c(-c3ccc(F)cc3)nc2c1C#N	0.04	i	.	.
COc1ccc(N(CC(=O)NCc2ccccc2C)S(=O)(=O)c2ccccc2[N+](=O)[O-])c(OC)c1	.	i	.	.
CC(C)Cc1ccc(/C(=N/O)C(=O)O)s1	7.1*	i	i	i	CHO-K1 ctr=23*;KCNQ1 sel pot=-14;KCNQ2 pot conf=27*;Kir21 spec=-41;KCNQ2 W236L pot=i
CCOC(=O)CSc1nc(Cc2ccccc2)nc2ccccc12	.	i	70%*	i
CCC(=O)OCc1c(C(F)(F)F)nn(C)c1Sc1ccc(Cl)cc1	.	i	.	.
CCSc1nc(O)cc(=O)[nH]1	.	i	.	.
SMILES	KCNQ2 enhance	KCNQ2 block	Kir21 confirm	HEK293 Tl flux	others
CCC1CCCCN1CCCCOc1cccc(Cl)c1 (centres undefined)	0.41	i	.	.
COc1cccc(CN2CCNC(=O)C2CC(=O)N(Cc2cnn(C)c2)C(C)C)c1 (centres undefined)	.	i	.	.
CCCn1nc(NC(C)=O)c2cc3cccc(C)c3nc21	1.6	i	.	.
CCC[C@H](CN[C@@H](CNC)[C@H](C)CC)NCCc1cc(C(F)(F)F)cc(C(F)(F)F)c1	.	i	.	.
CCCCCCn1c(=O)[nH]c2c(c1=O)CCC2	0.1	i	.	.
COc1ccc(Cl)cc1NC(=S)NCCc1ccc(S(N)(=O)=O)cc1	.	i	.	.
CN(C)CCCN1c2ccccc2Sc2ccc(Cl)cc21	0.4	i	28%*	i
CC(C)(C)c1ccc(C(=O)NNC(=O)c2cccc(Br)c2)cc1	0.8	i	.	.
O=S(=O)(Nc1nc2ccccc2nc1Nc1cccc(S(=O)(=O)N2CCCCC2)c1)c1ccccc1	.	i	.	.
CCCn1c(N)c(C(=O)COc2ccc(Br)cc2F)c(=O)n(C)c1=O	0.46	i	.	.
CC(C)CNC(=O)c1cccc(NC(=O)COc2ccc([N+](=O)[O-])cc2)c1	0.02	i	.	.
Cc1c(Br)c([N+](=O)[O-])nn1C(C)C(=O)Nc1ccc2c(c1)OCO2 (centres undefined)	.	i	.	.
COc1ccc2ccccc2c1CNCc1ccc(C)cc1	.	i	22%*	i
NC(=O)c1cccc(N=Cc2cc(Cl)cc(Cl)c2O)c1	13*	i	i	i	CHO-K1 ctr=4.4*;KCNQ1 sel pot=31*;KCNQ2 pot conf=22*;Kir21 spec=-13;KCNQ2 W236L pot=i
